Assay results from ChEMBL document CHEMBL4513216, “Probing the Open Global Health Chemical Diversity Library for Multistage-Active Starting Points for Next-Generation Antimalarials” (ACS Infect Dis, 2020).
Hit rate of the full screen: of about 69,000 compounds, about 8,600 (12%) showed an effect of 50% or more. The sample holds strong results, similar compounds and a random draw of the others, so the mix is not that of the screen.

test system: Plasmodium berghei; test: Screen against P. berghei liver stage (PbLuc), transformed with Luciferase, at 10uM; type: functional, HepG2; conditions: tested at 10 uM

| SMILES | INHIBITION |
| --- | --- |
| O=c1ccc2c(n1CCN1CCCC1)CCN(Cc1ccoc1)CC2 | 8.47% |
| Cc1ccc(CN2CCOC3(COCCN(S(C)(=O)=O)C3)C2)s1 (centres undefined) | 11.4% |
| O=C(NCc1cccc(F)c1)Nc1ccn(CCN2CCOCC2)n1 | 40.5% |
| O=C1CC(c2ccc(F)cc2)c2snc(C(=O)O)c2N1 (centres undefined) | 15.9% |
| Cc1nc(C)n(C2CCCN(C(=O)CCn3ccnn3)C2)n1 (centres undefined) | -10.3% |
| Cc1cc(N2CCCN(C(=O)Cc3cc(F)cc(F)c3)CC2)ccn1 | 28.7% |
| CN(C)Cc1ccccc1CN(C)c1ncnc2[nH]ccc12 | 52.2% |
| Cc1cc(NC(=O)CN2CCOC(Cn3nc(C)cc3C)C2)n(C)n1 (centres undefined) | 56% |
| CCc1ccc(CN2CCC3(CC2)CC(N2CCN(C)CC2)CO3)cc1 (centres undefined) | 45.5% |
| O=C(c1ccc(Cl)cc1)N1CCC(N2CCCCC2=O)CC1 | 27.5% |
| COc1ccc(F)cc1C(=O)N1CCCC(CNS(C)(=O)=O)C1 (centres undefined) | -38.7% |
| CC(C)NCc1cc2n(n1)CCN(C1CCCCC1)C2 | 14.9% |
| COc1cccc(C(=O)N2CCOCC2CN(C)C)c1OC (centres undefined) | 7.44% |
| COc1ccc(-c2cc(C3CCCNC3)ccn2)cc1 (centres undefined) | -3.02% |
| O=C(c1ccc(-n2cnnc2)nc1)N1CCCC(O)(CO)CC1 (centres undefined) | 8.38% |
| O=S(=O)(N1CCCC1)N1CC[C@H](c2ccccc2)[C@H]2NCCCC[C@H]21 | 52% |
| NC(=O)c1cc(C2CCCN(CCOc3cccc(F)c3)C2)n[nH]1 (centres undefined) | 43.48% |
| CC(=O)N1CCC(NCc2cccnc2N(C)Cc2ccccc2)CC1 | 6.31% |
| CC(=O)NCCNC(=O)CN1CCCC1Cn1nc(C)nc1C (centres undefined) | 1.56% |
| COC(=O)CC1C(=O)NCCN1c1nc2c(s1)c(C)nn2C (centres undefined) | 51.1% |
| CC(=O)Nc1cccc(CN2CCCC2C(=O)Nc2nccs2)c1 (centres undefined) | 34.6% |
| Cc1cn[nH]c1C1COCCN1S(=O)(=O)c1cn[nH]c1 (centres undefined) | 23.2% |
| Cc1cc(C)n(CC(=O)N2CCCC2c2cc3cccnc3[nH]2)n1 (centres undefined) | 9.05% |

| SMILES | INHIBITION |
| --- | --- |
| Cc1nc(C2CCCN(C(C)C)C2)sc1Br (centres undefined) | 11.8% |
| O=C(O)[C@]12CCCN(Cc3cccs3)C[C@H]1CN(c1ncccn1)C2 | -7.24% |
| C[C@@H]1CN(C(=O)Cc2ccsc2)C[C@]12CCN(CCN(C)C)C2=O | 26% |
| Fc1cccc(CN2CCC3(CCCN3c3ncccn3)CC2)c1 | 42.4% |
| O=C(CCC1CCCO1)NCCN1CCCCC1 (centres undefined) | 52.2% |
| Cc1cc(N(C)C)nc(C2(C)CCCN2C(=O)c2cnccn2)n1 (centres undefined) | 16.5% |
| Cc1ccc(CN2CCC(n3cc(CN4CCC(O)CC4)nn3)CC2)s1 | 7.43% |
| CCC(C)C(=O)NCc1cccc(OCCN(C)C2CCOCC2)c1 (centres undefined) | 39.5% |
| NC(=O)c1cnc2n1CCN(C(=O)c1ccc(-c3cc[nH]n3)cc1)C2 | 11.7% |
| O=C(c1cscn1)N1CC[C@@H]2[C@@H]1CCN2C1CCOC1 (some centres undefined) | 12.6% |
| CCn1nc(C)cc1C(=O)OCCNC(=O)c1ccccc1 | -1.95% |
| COc1cccc(CCCNC(=O)N2CCC(O)(C(F)(F)F)C2)c1 (centres undefined) | 41.4% |
| CN(C)C(=O)N1CC[C@@H](c2ccc3ccccc3c2)[C@H](O)C1 | 2.18% |
| Cc1cc(C)n(CC2CCCN2CCc2ccccn2)n1 (centres undefined) | 44.4% |
| Cc1cc(F)ccc1N1CCCC(NC(=O)CCCn2ccnc2)C1 (centres undefined) | 70.1% |
| Cn1nccc1CCC(=O)N1CCCC(Cc2cccnc2)C1 (centres undefined) | 56% |
| CC(C)(C)S(=O)(=O)CCNC1CSCCc2ccccc21 (centres undefined) | -56.6% |
| CCOCC1CN(Cc2cccs2)Cc2nn(C)cc21 (centres undefined) | -2.72% |
| Cc1noc(-c2ccc(N(C)Cc3nccs3)nc2)n1 | 1.79% |
| CC(C)c1noc(CN2CCN(CCO)CC2)n1 | -10.875% |
| c1cnc(N2CCC3(COCCN(CC4CC4)C3)C2)nc1 (centres undefined) | 46.1% |
| NC(=O)C1CCN(C(=O)c2cc(-n3cnnn3)ccc2Cl)CC1 | 28.4% |
| CCNC(=O)NC(=O)C(C)N(C)CCOc1ccccc1C (centres undefined) | 73.3% |

| SMILES | INHIBITION |
| --- | --- |
| O=C(NCc1ccccn1)[C@@]12CCO[C@@H]1CCN(Cc1ccccn1)C2 | 51.2% |
| Cn1ncc(C(=O)N2CCN(CCS(C)(=O)=O)CC2)c1Cl | 30.95% |
| CNc1nc(C)cc(NC2CCCN(C3Cc4ccccc4C3)C2)n1 (centres undefined) | 83.9% |
| CCn1cc(NC(=O)NCC(C)O)cn1 (centres undefined) | 13.1% |
| Cc1cnccc1-c1cc(NCCO)nc2[nH]ccc12 | 58% |
| Cc1ccc(C2CSCCN2C(=O)c2ccnc(N(C)C)c2)o1 (centres undefined) | 12.3% |
| CCN(CC)[C@H]1C[C@@H](Cc2cc(CO)on2)C1(C)C | 17.4% |
| CC(C)(C)c1ncc(CNc2ccccc2Cn2cncn2)s1 | 60.6% |
| CS(=O)(=O)CCn1ccc(NC(=O)Cc2ccccc2F)n1 | 21.2% |
| Cc1ccc(C(C)N(C)CCS(=O)(=O)CCC(N)=O)cc1 (centres undefined) | 56.3% |
| CCC(CC)C(O)CNC(=O)Cc1c[nH]c2ncccc12 (centres undefined) | 2.38% |
| O=C(NCCOC1CCCCC1)c1ccc(-c2ccco2)[nH]c1=O | -14.6% |
| COc1ccnc(N2CCN(CC(O)CN3CCOCC3)CC2)n1 (centres undefined) | 4.52% |
| CCCc1cc(C(=O)N[C@H](C)[C@@H](O)c2ccc(O)cc2)n(C)n1 | 20.3% |
| Cc1cc(C)n(Cc2cc(C(=O)N3CCCC3c3ccccn3)n[nH]2)n1 (centres undefined) | 39.7% |
| Cc1ccc(C2CCCN2S(=O)(=O)N(C)Cc2cnccn2)o1 (centres undefined) | 37.9% |
| Cc1cccc(C2(CNC(=O)C(C)S(C)(=O)=O)CCCC2)c1 (centres undefined) | 2.39% |
| COc1ccc(OCCNC(=O)CN(C)Cc2nnc(C)n2C)cc1 | -10.8% |
| COCc1ncn2c1CN(C(=O)c1ccc[nH]1)CC2 | -20.1% |
| N#Cc1ccc(OC2CCN(C(=O)COCC3CCCO3)CC2)cc1 (centres undefined) | -13.9% |
| CC(C)CN1CCN(C(=O)c2[nH]nnc2Nc2ccccc2F)CC1 | 64% |
| Cc1cc(CNC(=O)CC2CCN(C(C)C)CC2)n(C)n1 | 60.8% |
| Cc1noc([C@@H]2C[C@H](NC(=O)NC3CCCCC3)CN2C)n1 | 22.2% |
